Source: ChEMBL document CHEMBL4296182, “CO-ADD screening of NIH NCI Diversity Set V”
Where “and” joins values, the source holds several entries; their conditions need not be identical. Identical values can stand only once. For some assays here: Results with a measured potency or affinity are listed apart.

Columns and labels:
Staphylococcus aureus = experiment: Antibacterial activity against Staphylococcus aureus MRSA ATCC 43300 (CO-ADD:GP_020); MIC in CAMBH media using NBS plates, by Resazurin F(560/590); type: functional; conditions: Concentration 20 uM, ASSAY_TEST Inhibition of Bacterial Growth, detection method Resazurin, Fluorescence (ex560/em590), MEDIA CAMHB, plate type 384well, CORNING #3640, time 18 hr
Acinetobacter baumannii = experiment: Antibacterial activity against Acinetobacter baumannii ATCC 19606 (CO-ADD:GN_034); MIC in CAMBH media using NBS plates, by Resazurin F(560/590); type: functional; conditions: Concentration 20 uM, ASSAY_TEST Inhibition of Bacterial Growth, detection method Resazurin, Fluorescence (ex560/em590), MEDIA CAMHB, plate type 384well, CORNING #3640, time 18 hr
Escherichia coli = experiment: Antibacterial activity against Escherichia coli ATCC 25922 (CO-ADD:GN_001); MIC in CAMBH media using NBS plates, by Resazurin F(560/590); type: functional; conditions: Concentration 20 uM, ASSAY_TEST Inhibition of Bacterial Growth, detection method Resazurin, Fluorescence (ex560/em590), MEDIA CAMHB, plate type 384well, CORNING #3640, time 18 hr
Klebsiella pneumoniae = conditions: Concentration 20 uM, ASSAY_TEST Inhibition of Bacterial Growth, detection method Absorption (OD600), MEDIA CAMHB, plate type 384well, NBS, CORNING #3640, time 18 hr
Candida albicans = conditions: 20 µM
Cryptococcus neoformans = conditions: Concentration 20 uM, ASSAY_TEST Inhibition of Fungal Growth, detection method Resazurin, Absorption (OD600-OD570), plate type 384well, NBS, CORNING #3640

| SMILES | Inhibition (Staphylococcus aureus) | Inhibition (Acinetobacter baumannii) | Inhibition (Escherichia coli) | Inhibition (Klebsiella pneumoniae) | Inhibition (Candida albicans) | Inhibition (Cryptococcus neoformans) | Inhibition (Staphylococcus aureus; 18 h, 20 µM) | Inhibition (Acinetobacter baumannii; 18 h, 20 µM) | Inhibition (Klebsiella pneumoniae; 20 µM) | Inhibition (Cryptococcus neoformans; 20 µM) |
| --- | --- | --- | --- | --- | --- | --- | --- | --- | --- | --- |
| CC1=NN(c2ccccc2)C(=O)C1C(=S)SC1CC(=O)NC1=O (stereo not drawn) | 3.9% | 14.97% | -13.13% | 16.67% | 6.57% | 3.97% |  |  |  |  |
| CCCCCc1cccnc1 | 1.69% | -4.62% | 11.47% | 10.71% | 2.3% | -0.18% |  |  |  |  |
| O=C(NCc1ccco1)Nc1ccc([N+](=O)[O-])cc1 | 14.72% | 3.43% | 4.45% | 18.95% | 5.76% | -12.12% |  |  |  |  |
| NC1=NC(c2ccc(Cl)cc2)N(c2ccc(S(N)(=O)=O)cc2)C(N)=N1 (stereo not drawn) | -8.08% | 15.66% | 1.13% | 8.28% | -0.99% | -3.51% |  |  |  |  |
| Nc1ccc(C(=O)c2cccs2)cn1 | 33.76% | 0% | 26.4% | 9.25% | 8.82% | -0.14% |  |  |  |  |
| N[C@H](C(=O)O)[C@H]1ON=C(Cl)[C@@H]1O | 11.62% | -0.47% | 10.43% | 5% | 2.6% | -3.55% |  |  |  |  |
| O=[N+]([O-])C1C(c2ccccc2)C12c1ccccc1-c1ccccc12 (stereo not drawn) | 1.75% | -9.94% | 13.79% | -4% | -1.91% | -10.55% |  |  |  |  |
| c1ccc(NCCSc2nc3ccccc3s2)cc1 | 32.95% | -17.22% | 10.16% | 12.47% | 3.32% | 13.76% |  |  |  |  |
| CCC(=Cc1ccc(CC)cn1)CC | 5.02% | -14.68% | 4.35% | 10.54% | 0.05% | -5.56% |  |  |  |  |
| CN(C)S(=O)(=O)N1C(=O)c2ccccc2C1=O | 5.4% | 12.12% | -0.21% | 11.91% | 5.89% | -1.33% |  |  |  |  |
| CC(C)(C)CC(C)(C)N1CN=C(S)NC1 | 14.76% | 8.83% | 1.22% | 6.38% | 1.25% | -7.67% |  |  |  |  |
| Cc1cnc2cc(Cl)ccc2c1SCC(=O)O | 2.5% | 10.23% | 1.72% | 11.14% | 11.6% | -9.96% |  |  |  |  |
| Nc1nnc(S)n1-c1ccc(Cl)cc1 | 10.79% | -9.57% | 13.33% | -2.18% | 11.3% | -11.28% |  |  |  |  |
| CN(C)c1nc(Cl)nc2c1nc(Cl)n2C1CCCCO1 (stereo not drawn) | 8.01% | -7.69% | 0.28% | 5.28% | 1.95% | -3.53% |  |  |  |  |
| CCOC(=O)c1ccc2c(c1)NCc1cccc(OC)c1O2 | 4.26% | -16.83% | 9.22% | 6.83% | 9.96% | -17.21% |  |  |  |  |
| CCOC(=O)c1cc(-c2ccccc2)nc2ccc(C)cc12 [NEOCINCHOPHEN] | 2.82% | 5.48% | -14.74% | 14.7% | 9.92% | 24.59% |  |  |  |  |
| O=C(O)CCC(=O)OCCN(Cc1ccc(Oc2ccc([N+](=O)[O-])cc2)cc1)C(=O)C(Cl)Cl | -5.95% | 0.5% | -4.03% | 4.09% | 4.52% | -1.27% |  |  |  |  |
| O=[N+]([O-])c1cc(-c2cccnc2)[nH]n1 | -4.13% | -4.27% | 2.34% | 30.86% | 1.12% | -1.42% |  |  |  |  |
| Cc1ccc(C)c(N2CCN(c3ccncc3N)CC2)c1 | -5.41% | -5.32% | 7.02% | 8.69% | 3.75% | -6.74% |  |  |  |  |
| OCc1nnn(-c2ccccc2)c1CO | 11.04% | -9.88% | 7.14% | 22.49% | -4.02% | -6.38% |  |  |  |  |
| C=C(C)CN1C(=O)C(C)S/C1=N/N=C1/SCC(=O)N1C (stereo not drawn) | 12.61% | 8.16% | 1.61% | 14.62% | 6.81% | -8.83% |  |  |  |  |
| NS(=O)(=O)c1ccc(Cl)cc1[N+](=O)[O-] | -0.55% | -3.88% | 8.03% | 12.78% | 3.7% | 15.75% |  |  |  |  |
| Nc1ccc(-c2nc3nc(N)nc(N)c3nc2-c2ccc(N)cc2)cc1 | 11.99% | -8.41% | -0.05% | 5.53% | 0.39% | -7.52% |  |  |  |  |
| C#CCSc1nnnn1-c1ccc(Br)c(C)c1 | 21.42% | 5.77% | 6.7% | 10.23% | 1.42% | -16.38% |  |  |  |  |
| CC(=O)Nc1ccc(OC(=O)Oc2ccc(NC(C)=O)cc2)cc1 | 37.09% | -4.35% | 7.78% | 22.87% | 5.36% | -3.28% |  |  |  |  |

| SMILES | Inhibition (Staphylococcus aureus) | Inhibition (Acinetobacter baumannii) | Inhibition (Escherichia coli) | Inhibition (Klebsiella pneumoniae) | Inhibition (Candida albicans) | Inhibition (Cryptococcus neoformans) | Inhibition (Staphylococcus aureus; 18 h, 20 µM) | Inhibition (Acinetobacter baumannii; 18 h, 20 µM) | Inhibition (Klebsiella pneumoniae; 20 µM) | Inhibition (Cryptococcus neoformans; 20 µM) |
| --- | --- | --- | --- | --- | --- | --- | --- | --- | --- | --- |
| O=C(NC(=S)Nc1cccc(O)c1)c1ccco1 | 2.34% | -0.89% | 12.02% | -1.93% | 0.31% | -18.75% |  |  |  |  |
| O=C(O)/C=C/C(=O)Nc1cccc2cccnc12 | 36.64% | -0.12% | 28.31% | 7.62% | 8.39% | 9.5% |  |  |  |  |
| O=C(Nc1ccc(Cl)cc1)Nc1cccc2nsnc12 | 6.14% | 9.14% | -11.2% | 5.1% | 11.3% | -2.68% |  |  |  |  |
| COc1ccc(NC(=O)CC(C)=O)c(OC)c1 | 5.13% | -8.6% | 1.4% | 22.3% | 0.23% | -3.01% |  |  |  |  |
| CC1=C2C3OC(=O)C(C)C3CCC2(C)C=C(Cl)C1=O (stereo not drawn) | -4.99% | -5.14% | -9.28% | 10.19% | 1.04% | -2.81% |  |  |  |  |
| OC(COc1cccc2ccccc12)CN1CCN(c2ccc(Cl)cc2)CC1 (stereo not drawn) |  |  |  |  | 1.46% and -1.63% |  | 7.27% and -7.63% | 6.27% and 10.91% | 26.3% and 15.3% | -9.84% and -9.74% |
| CCOC(=O)c1[nH]c(CO)c(C(=O)OCC)c1C | 12.97% | 11.05% | 2.06% | 19.54% | 9.36% | -4.6% |  |  |  |  |
| O=C(O)CSc1nc2ccccc2s1 | 14.28% | -9.51% | 3.19% | 0.1% | 13.9% | -12.74% |  |  |  |  |
| CNC1(C(N)=O)CCNCC1 | 10.6% | -11.41% | 16.83% | 15.69% | -0.33% | -6.49% |  |  |  |  |
| c1ccc(-c2nnc(-c3ccccc3)nn2)cc1 | 8.93% | 4.53% | 11.38% | -4.08% | -1.88% | -7.33% |  |  |  |  |
| NC(=O)CCC(C(=O)O)N1C(=O)C2C3CCC(C3)C2C1=O (stereo not drawn) | -3.52% | -4.02% | -8.27% | 4.97% | 2.39% | -5.24% |  |  |  |  |
| O=C1c2ccccc2NC(c2cc(Cl)cc(Cl)c2O)N1CCc1ccccn1 (stereo not drawn) | 27.48% | -1.5% | 9.13% | 12.19% | 2.81% | -0.4% |  |  |  |  |
| COc1cc(/C=N/N=c2\[nH]c3c(=O)n(C)c(=O)n(C)c3[nH]2)ccc1O | 15.24% | -6.89% | 14.34% | -8.37% | 48.3% | 33.61% |  |  |  |  |
| CC(=O)NCC(O)c1ccc([N+](=O)[O-])cc1 (stereo not drawn) | 9.36% | -9% | 7.49% | 22.16% | 1.24% | 2.12% |  |  |  |  |
| Clc1ccc(-c2c(C3=NCCCN3)nnn2-c2ccc(Cl)cc2)cc1 | 10.56% | -3.66% | 11.37% | 18% | 1.4% | -5.35% |  |  |  |  |
| CCC(C)NC(=O)c1cccc(C)c1 (stereo not drawn) | 27.07% | -10.03% | 12.99% | 13.06% | 3.19% | -7.62% |  |  |  |  |
| Oc1ccccc1-c1nnco1 [FENADIAZOLE] | 4.3% | -3.75% | 4.12% | 8.02% | 0.92% | -7.26% |  |  |  |  |
| CN1CN(C)C(c2ccncc2)=C1c1ccncc1 | 5.44% | 14.08% | -2.65% | 0.75% | -0.59% | -1.9% |  |  |  |  |
| CC1(C)CC2(C)OC2C2(C1)N=N/C(=N/c1ccccc1)O2 (stereo not drawn) | 27.69% | -0.3% | 4.99% | 7.34% | -0.47% | -10.74% |  |  |  |  |
| CCOC(=O)CSc1nc2nc(Cl)c(Cl)[nH]c-2n1 | 22.58% | 6.84% | -0.86% | 8.77% | 0.89% | 3.6% |  |  |  |  |
| COc1cc(NC(C)=O)c2ncccc2c1Br | 8.44% | -11.34% | 10.55% | 15.6% | 6.33% | -16.73% |  |  |  |  |
| c1ccc(-c2nc3ccccc3s2)nc1 | 11.77% | -14.54% | 6.85% | 18.93% | 0.91% | -15.52% |  |  |  |  |
| O=C1C2C3C=CC(CC3)C2S(=O)(=O)C2C3C=CC(CC3)C12 (stereo not drawn) | 13.49% | 12.35% | 8.07% | 7.08% | 3.05% | -7.34% |  |  |  |  |
| COC(=O)C1(C(=O)OC)C2C(=O)C3C(C21)C3(C(=O)OC(C)(C)C)C(=O)OC(C)(C)C (stereo not drawn) | 5.34% | -10.49% | 12.49% | 9.29% | 0.63% | -1.86% |  |  |  |  |
